The values below come from PubChem BioAssay (NCI).

Test systems include SR leukemia; RPMI-8226 leukemia; OVCAR-8 ovarian; OVCAR-5 ovarian; OVCAR-4 ovarian; SK-OV-3 ovarian; IGROV1 ovarian; OVCAR-3 ovarian; HS 578T breast; NCI/ADR-RES ovarian.
What all share (assay): NCI-60 one-dose screen, 48 h (100 = growth as untreated, 0 = no growth, -100 = all killed)
What all share (details): 10 µM unless noted

The structures appear in SMILES notation. Compounds without any hit were thinned out: in the full panel of roughly 83,000, 20% have a hit.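 Cells were grown in 96-well plates and exposed to the test compound at a single concentration for 48 hours; results are reported as percent growth, with values below 10 considered active.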 A number with no mark means an inactive call. Active and inactive are the calls of the source.

`CCCCC[n+]1ccc(SCC(=O)N(C)c2ccc(Oc3ccccc3)cc2)c2ccccc21`: the growth with SR leukemia was 84.5%; in the assay with RPMI-8226 leukemia it was 66.2%; in the assay on OVCAR-8 ovarian, 98.4%; in the assay with OVCAR-5 ovarian it was 105%; in the assay with OVCAR-4 ovarian it was 92.6%; in the assay with SK-OV-3 ovarian, 101%. The growth in the assay on IGROV1 ovarian is 117%; with OVCAR-3 ovarian it was 90.9%; in the assay on HS 578T breast, 109%; in the assay with NCI/ADR-RES ovarian it was 104%.
Turning to `COc1ccc(OC)c(-c2cc(-c3ccc(Cl)cc3)c3c(N)c(C(=O)c4ccc(Cl)cc4)sc3n2)c1`, the growth was 101% in the assay with SR leukemia; 94.2% in the assay with RPMI-8226 leukemia; 104% in the assay on OVCAR-8 ovarian; 96.4% with OVCAR-5 ovarian; 93.1% in the assay with OVCAR-4 ovarian; 89.8% in the assay on SK-OV-3 ovarian. Also, the growth in the assay on IGROV1 ovarian is 92.1%; with OVCAR-3 ovarian, 103%; in the assay with HS 578T breast it was 115%; in the assay with NCI/ADR-RES ovarian it was 103%.
As to `O=Cc1ccc(-c2cn3ccnc3c(-c3ccc4ncn(Cc5ccccc5)c4c3)n2)cc1`, the growth is 52.5% with SR leukemia; 17.5% with RPMI-8226 leukemia; 56% with OVCAR-8 ovarian; 102% with OVCAR-5 ovarian; 83.1% with OVCAR-4 ovarian; 94.9% with SK-OV-3 ovarian. In addition, the growth was 78.7% in the assay on IGROV1 ovarian, 76.3% in the assay on OVCAR-3 ovarian, 54.4% with HS 578T breast and 62.6% with NCI/ADR-RES ovarian.
Turning to `COc1cc2oc(-c3cccc(C(=O)Nc4ccc(Cl)cc4)c3)cc(=O)c2c(O)c1OC`, the growth was 65.1% with SR leukemia; 70% with RPMI-8226 leukemia; 16.3% in the assay on OVCAR-8 ovarian; 79.1% with OVCAR-5 ovarian; -30.4% (active) with OVCAR-4 ovarian; 58.3% in the assay on SK-OV-3 ovarian. Besides, the growth was 54% with IGROV1 ovarian, 30.4% with OVCAR-3 ovarian, 6.66% (active) in the assay on HS 578T breast and 37.3% in the assay with NCI/ADR-RES ovarian.
As for `CNC(=O)c1cccc(Cn2nc(C)c(NC(=O)c3ccc(COc4ccc(C(F)(F)F)cc4C)cc3)c2C)n1`, the growth in the assay on SR leukemia was 22%; with RPMI-8226 leukemia, 32.7%; with OVCAR-8 ovarian it was 35.8%; in the assay with OVCAR-5 ovarian, 104%; in the assay on OVCAR-4 ovarian it was 37.8%; in the assay on SK-OV-3 ovarian, 74%. Also, the growth in the assay on IGROV1 ovarian is 65.1%; in the assay on OVCAR-3 ovarian it was 35.1%; in the assay with HS 578T breast, 87.7%; in the assay with NCI/ADR-RES ovarian it was 33.4%.
Regarding `COc1cc(/C=C/c2cc(O)c(C(C)=O)c(O)c2)cc2c1O[C@]1(C)CC[C@@H](O)C(C)(C)[C@H]1C2`, the growth was 29.9% with SR leukemia; -7.38% (active) in the assay with RPMI-8226 leukemia; 67.7% in the assay with OVCAR-8 ovarian; 89.8% in the assay with OVCAR-5 ovarian; 90.8% in the assay on OVCAR-4 ovarian; 66.1% in the assay on SK-OV-3 ovarian. For the same molecule, the growth with IGROV1 ovarian is 60.3%; in the assay with OVCAR-3 ovarian, 61.4%; with HS 578T breast, 25.4%; with NCI/ADR-RES ovarian, 74.2%.
Consider `O=[N+]([O-])CC(c1ccccc1F)c1c[nH]c2ccccc12` (stereo not given), for which the growth in the assay with SR leukemia was 30.2%; with RPMI-8226 leukemia it was 76%; with OVCAR-8 ovarian, 78%; in the assay with OVCAR-5 ovarian it was 96%; in the assay with OVCAR-4 ovarian, 97.3%; with SK-OV-3 ovarian, 119%. The growth with IGROV1 ovarian is 68.6%; in the assay on OVCAR-3 ovarian, 77.9%; with HS 578T breast it was 77.2%; with NCI/ADR-RES ovarian, 48.2%.
On to `O=C(c1nnc(Nc2ccccc2Br)o1)c1c[nH]c2ccccc12`, for which the growth was 103% in the assay with SR leukemia; 93.6% in the assay on RPMI-8226 leukemia; 94.9% in the assay with OVCAR-8 ovarian; 99.6% in the assay with OVCAR-5 ovarian; 106% in the assay on OVCAR-4 ovarian; 83% in the assay on SK-OV-3 ovarian. Further, the growth is 72.6% in the assay with IGROV1 ovarian, 97.2% in the assay with OVCAR-3 ovarian, 104% in the assay with HS 578T breast and 102% with NCI/ADR-RES ovarian.
Take `O=C1c2ccc3c4c(ccc(c24)C(=O)N1CCCNCc1ccccc1F)C(=O)N(CCCNCc1ccccc1F)C3=O`: the growth in the assay on SR leukemia is -37.8% (active); with RPMI-8226 leukemia, -32.2% (active); in the assay on OVCAR-8 ovarian, -17.4% (active); with OVCAR-5 ovarian, -23% (active); with OVCAR-4 ovarian, -98.4% (active); with SK-OV-3 ovarian it was -21.8% (active). For the same molecule, the growth in the assay with IGROV1 ovarian was -57.7% (active); in the assay on OVCAR-3 ovarian it was -63% (active); in the assay on HS 578T breast, -23.7% (active); with NCI/ADR-RES ovarian, -18.4% (active).
As to `COc1cc2c(c(OC)c1OC)CCC(c1cccc(NC(=O)c3cccc(Br)c3)c1)O2` (stereo not given), the growth in the assay on SR leukemia was 84.2%; in the assay with RPMI-8226 leukemia, 78.2%; in the assay with OVCAR-8 ovarian it was 93.6%; with OVCAR-5 ovarian, 98.5%; in the assay with OVCAR-4 ovarian, 83.5%; in the assay with SK-OV-3 ovarian, 84%. Besides, the growth is 85% in the assay on IGROV1 ovarian, 97.3% with OVCAR-3 ovarian, 84.1% in the assay with HS 578T breast and 91.8% in the assay with NCI/ADR-RES ovarian.
Consider `Cn1c(-c2c(N)n(CCCN3CCOCC3)c3nc(C#N)c(C#N)nc23)nc2ccccc21`, for which the growth in the assay with SR leukemia is -57.7% (active); in the assay on RPMI-8226 leukemia it was 5.09% (active); with OVCAR-8 ovarian, 48.1%; in the assay with OVCAR-5 ovarian, 82%; in the assay on OVCAR-4 ovarian it was 73.7%; in the assay with SK-OV-3 ovarian it was 93.6%. In addition, the growth with IGROV1 ovarian was 65.6%; in the assay with OVCAR-3 ovarian it was 65.5%; in the assay with HS 578T breast, 94.3%; with NCI/ADR-RES ovarian, 78.6%.
For the molecule `NS(=O)(=O)c1ccc(CCN2C(=O)C=CC2=O)cc1`, the growth with SR leukemia is 91.6%; with RPMI-8226 leukemia, 102%; with OVCAR-8 ovarian, 104%; in the assay on OVCAR-5 ovarian, 106%; with OVCAR-4 ovarian, 97.7%; in the assay with SK-OV-3 ovarian it was 110%. Moreover, the growth was 104% in the assay on IGROV1 ovarian, 106% in the assay on OVCAR-3 ovarian, 108% with HS 578T breast and 99.6% in the assay on NCI/ADR-RES ovarian.
As to `Cc1cc2cc3ccc(N(C)C)cc3nc2cc1N`, the growth is -2.93% (active) with SR leukemia; -19.1% (active) in the assay with RPMI-8226 leukemia; -2.19% (active) in the assay on OVCAR-8 ovarian; 3.07% (active) with OVCAR-5 ovarian; -11.9% (active) in the assay on OVCAR-4 ovarian; -8.06% (active) in the assay with SK-OV-3 ovarian. For the same molecule, the growth is -1.84% (active) in the assay on IGROV1 ovarian, -24.7% (active) with OVCAR-3 ovarian, -32.5% (active) in the assay on HS 578T breast and 42.4% in the assay with NCI/ADR-RES ovarian.
As to `CN1C(=O)NC(c2ccc3c(c2)OCO3)C=C1c1ccccc1` (stereo not given), the growth in the assay on SR leukemia was 23.3%; with RPMI-8226 leukemia it was 65.5%; with OVCAR-8 ovarian, 93.6%; in the assay on OVCAR-5 ovarian, 93.9%; in the assay on OVCAR-4 ovarian it was 97.5%; with SK-OV-3 ovarian it was 94.1%. Besides, the growth with IGROV1 ovarian was 78.7%; in the assay with OVCAR-3 ovarian it was 91.1%; in the assay on HS 578T breast it was 101%; in the assay with NCI/ADR-RES ovarian, 98.8%.
